This is an account of results in PubChem BioAssay AID488969 (Vanderbilt High Throughput Screening Facility, 2010).

The structures appear in SMILES notation. Whole data set: some 110,000 compounds, median “z-score” near -0.1, cut for the highest 2% near 2. Many of the other results were omitted from the sample, so the highest values are more common in it than they were. The source made the active and inactive calls.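 Rule for the calls: active = z-score in the third read window above 3 or below -3; inactive = the rest.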

Metabotropic glutamate receptor 8 (Rattus norvegicus), sequence (P70579 whole entry, looked up): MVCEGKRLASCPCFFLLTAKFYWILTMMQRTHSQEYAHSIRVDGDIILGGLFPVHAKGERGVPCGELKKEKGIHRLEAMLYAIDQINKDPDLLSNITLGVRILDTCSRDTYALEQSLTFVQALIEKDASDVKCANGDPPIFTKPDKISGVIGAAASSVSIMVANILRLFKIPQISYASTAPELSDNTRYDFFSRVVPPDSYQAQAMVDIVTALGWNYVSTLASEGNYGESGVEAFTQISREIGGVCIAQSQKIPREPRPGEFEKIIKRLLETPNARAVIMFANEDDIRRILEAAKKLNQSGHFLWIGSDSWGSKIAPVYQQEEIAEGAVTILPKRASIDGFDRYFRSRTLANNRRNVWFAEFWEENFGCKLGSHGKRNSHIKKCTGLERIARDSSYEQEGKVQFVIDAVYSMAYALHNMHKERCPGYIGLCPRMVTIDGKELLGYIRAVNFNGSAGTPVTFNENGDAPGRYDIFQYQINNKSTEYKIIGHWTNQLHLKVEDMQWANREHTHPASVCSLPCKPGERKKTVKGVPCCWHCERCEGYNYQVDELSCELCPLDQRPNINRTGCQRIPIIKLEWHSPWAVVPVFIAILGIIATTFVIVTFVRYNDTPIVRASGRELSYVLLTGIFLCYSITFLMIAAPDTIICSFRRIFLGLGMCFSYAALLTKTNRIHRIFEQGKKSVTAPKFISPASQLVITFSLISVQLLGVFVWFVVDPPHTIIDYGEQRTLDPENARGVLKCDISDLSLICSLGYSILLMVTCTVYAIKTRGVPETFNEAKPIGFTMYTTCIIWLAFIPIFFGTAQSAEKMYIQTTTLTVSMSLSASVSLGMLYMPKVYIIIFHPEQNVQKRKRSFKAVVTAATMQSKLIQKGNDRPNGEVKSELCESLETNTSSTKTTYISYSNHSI

The experiment addresses Metabotropic glutamate receptor 8 (Rattus norvegicus) (UniProt P70579). The experiment is described as follows: mGluR8 Gi/Go-coupled signaling modulation – cell-based, rat, thallium flux, HTS, primary screen (AID 488969). Particulars: HEK293 rat mGluR8, GIRK (G protein-gated inwardly rectifying potassium channel) thallium flux, FluoZin2; at 10 µM; stronger effect = higher value; submaximal glutamate (EC20) added with thallium.
As for `CCC(COC(=O)Nc1cccc(C)c1C)NC(=O)OCC(C)C` (stereo not drawn), the z-score was -0.549. With `COc1ccccc1CCNCc1ccc(OC)c(OCc2ccccc2)c1` the figure was 0.696; with `CCCNC(=S)Nc1ccc(Cl)cc1Cl`, -0.0325; with `C[N+](C)(C)CCNC(=O)c1c(O)c2c([nH]c1=O)CCCC2`, 0.798. The compound `O=C(CN1CCOCC1)Nc1ccc(Oc2ccccc2)cc1` showed a z-score of 1.91. In turn, `COC(=O)Cc1csc(Nc2ccccc2Cl)n1` came in with a z-score of 0.0565. Consider `O=C(c1ccc2c(=O)n(C3CCCC3)c(=S)[nH]c2c1)N1CCc2ccccc21`, for which the z-score was 9.93 (active). Take `O=C(Nc1ccc2c(c1)OCO2)N1CCN(C(=O)C2CCCO2)CC1` (stereo not drawn): the z-score was 2.05. Take `CCOC(=O)CSc1nc2cc(C(=O)NCc3ccco3)ccc2c(=O)n1C1CCCCC1`: the z-score is 0.724. `Cc1cc(C)n(-c2nc3nonc3nc2-n2nc(C)cc2C)n1` registered a z-score of 0.084.

`CCc1cc(C(=O)OC)c(NC(=O)CCC(=O)O)s1` returned a z-score of -0.105. As for `COc1ccc(S(=O)(=O)N(CCc2ccccc2)CC(=O)N/N=C/c2ccc3c(c2)OCO3)cc1`, the z-score was -0.0021. To `CC(NC(=O)COc1ccccc1)C(=O)NC1=NCCS1` (stereo not drawn) belongs 3.96 (active); to `CCN(CC)CCCn1c(=S)[nH]c2cc(C(=O)OC)ccc2c1=O`, 0.199.

`CCC(C)c1ccc(NC(=S)Nc2ccc(OC)cc2C)cc1` (stereo not drawn) had a z-score of 0.0172. As for `CN(CC(=O)Nc1ccncc1)S(=O)(=O)c1ccc(Br)cc1`, the z-score was determined as -0.284. The compound `COc1ccccc1C(=O)NC(=S)Nc1ccc(NC(=O)c2cccs2)cc1` yielded a z-score of 0.853. `N#CC1=C(SCC(=O)NCc2ccccc2)NC(=O)CC1c1ccco1` (stereo not drawn) came in with a z-score of 1.77. Consider `Cc1cccc(NC(=S)NNC(=O)c2ccco2)c1`, for which the z-score is 0.0496. To `Cc1cccc(C)c1NC(=O)C(NC(=O)c1ccccn1)c1ccc([N+](=O)[O-])cc1` (stereo not drawn) belongs 2.97.

Consider `Cc1ccc(NC(=S)NNC(=O)c2cn(C)nc2C)cc1`, for which the z-score is 0.188. Regarding `COCCCNC(=O)C1CCCCN1S(=O)(=O)c1ccc(F)cc1` (stereo not drawn), the z-score was 0.633. With `COc1cccc(NC(=O)N(CCCN2CCOCC2)C(C)c2cc3ccccc3o2)c1` (stereo not drawn), the z-score was -2.21. The compound `S=c1[nH]nc(Cc2ccccc2)n1-c1ccccc1` gave a z-score of 0.938. Compound `CN(CC(=O)NC(=O)NCc1ccccc1)Cc1ccc(Cl)cc1` came in with a z-score of -0.334. The compound `C=CCn1c(=N)n(CC(=O)c2ccc(Br)s2)c2ccccc21` came in with a z-score of -1.22. The compound `Oc1[nH]c2ccccc2c1N=Nc1ccc(F)cc1` came in with a z-score of -0.405. `COc1ccc(CCCC(=O)Nc2ccccc2F)cc1` had a z-score of 0.0152. In turn, `O=C(CSc1cc(Cl)ccc1Cl)NCC1CCCO1` (stereo not drawn) registered a z-score of -0.0958.

`CN(C)c1ccc(/C=N\Nc2nc(-c3ccccc3)cc(=O)[nH]2)cc1`: the z-score was -0.138.

`CCC1(C)Cc2c(sc3c2c(=O)n(C)c2nnc(SCC(=O)c4ccccc4)n32)CO1` (stereo not drawn) registered a z-score of -0.469. On to `CC(=O)c1c(C)[nH]c(C(=O)COc2cc(C)cc(C)c2)c1C`, for which the z-score is 4 (active). To `CCCCn1c(=S)[nH]c2c(oc3ccc(Cl)cc32)c1=O` belongs 13.1 (active).

On to `O=C1c2ccccc2C(Nc2ccc3c(c2)OCCO3)N1c1ccccn1` (stereo not drawn), for which the z-score was 0.814. For the compound `N#CC(c1cccc(Cl)c1)c1ccc2c(C(F)(F)F)cc(C(F)(F)F)nc2n1` (stereo not drawn), the z-score was 10.5 (active). To `CCCCOC(=O)Nc1ccc(C(=O)OCCC)cc1` belongs 3.09 (active). With `CCOCc1nnc(NC(=O)c2cccs2)s1` the figure was 0.125; with `COc1ccccc1C(=O)NNC(=O)c1ccc(F)cc1`, 0.0416; with `O=C(C1CCC(=O)N1Cc1ccccc1Cl)N1CCN(c2cccc(Cl)c2)CC1` (stereo not drawn), -0.174. The compound `Cc1ccc(NC(=O)COC(=O)c2sccc2C)cc1S(=O)(=O)N1CCOCC1` showed a z-score of 1.38. In the case of `Cc1cc2[nH]c(=O)c3ccccc3n2n1`, the z-score was 4.8 (active).

With `COc1ccc2cc(C(=O)NCC(=O)O)sc(=O)c2c1OC`, the z-score is 3.42 (active). In turn, `OCc1cc(CO)c(O)c(CCc2ccccc2)n1` came in with a z-score of 0.171. With `CCOC(=O)C1CCCN(C(=O)c2cc(-c3ccccc3)on2)C1` (stereo not drawn) the figure was 3.22 (active). The compound `O=C(NCc1cccnc1)c1ccccc1[N+](=O)[O-]` registered a z-score of -0.0931. As to `Cc1cc([N+](=O)[O-])ccc1NC(=S)NC(=O)C(c1ccccc1)c1ccccc1`, the z-score turned out to be 0.175. With `Cc1ccc(S(=O)(=O)CC(=O)Nc2nc(-c3ccccc3)cs2)cc1` the figure was 1.27; with `COc1ccc(S(=O)(=O)N(C(C)=O)c2ccc(OC(C)=O)c3ccccc23)cc1[N+](=O)[O-]`, -0.812. In turn, `Cc1c(Cl)cccc1NC(=S)/C(=C(\[O-])c1ccc(Cl)s1)[n+]1ccccc1` yielded a z-score of 2.24. Regarding `CCCCc1nnc(NC(=O)CCSc2ccccc2)s1`, the z-score was 0.0449. With `C=CCn1c(SCC(=O)c2ccc(Cl)s2)nc2ccccc2c1=O` the figure was -0.205; with `Cn1ccnc1SCC(=O)Nc1ccc2nc(SCC(=O)NC3CC3)sc2c1`, -0.00819. On to `COc1ccc(CSc2nc(C)cc(=O)[nH]2)cc1Br`, for which the z-score was -1.02. With `CC1=NN(C(=O)COc2ccccc2C)C(O)(c2ccc(Cl)cc2)C1` (stereo not drawn) the figure was -0.867. `O=C(COc1ccc(Cl)cc1Cl)Nc1ccccn1`: the z-score was 1.52. Compound `CN1CCN(C(=O)CN(c2cc(C(F)(F)F)ccc2Cl)S(C)(=O)=O)CC1` yielded a z-score of 2.63. On to `COC(=O)c1ccc(NC(=O)C(=O)N2CCN(C(=S)NCCc3ccccc3)CC2)cc1`, for which the z-score is -0.154. As for `COCCNC(=O)c1ccccc1-c1nc(-c2ccccc2OC)no1`, the z-score is 0.0674.

`NC(=S)NNC(=O)Nc1ccc(Cl)c(Cl)c1`: the z-score is 0.243. `CCn1c(CCCOc2ccc(Cl)cc2Cl)nnc1SCC(=O)Nc1cccc(F)c1` gave a z-score of -0.135.

With `CCOC(=O)c1c(NC(=O)CSc2nncs2)sc(C)c1-c1ccccc1`, the z-score is -0.117. In turn, `Cc1cc(C)n(-c2nnc(C)n2NC(=O)c2cccc(Cl)c2)n1` yielded a z-score of 0.0281.

In turn, `O=C(Nc1ncc2c(n1)-c1ccccc1CC2)c1ccccc1` gave a z-score of -0.277.

The compound `CCC(C)c1ccc(O)c(NC(=O)c2ncn[nH]2)c1` (stereo not drawn) returned a z-score of -0.374. `CC1=NN(c2ccccc2)C(=O)C1N=Nc1ccc(N)cc1` (stereo not drawn) had a z-score of -0.073. `S=c1[nH]nc(C2CCCCC2)n1/N=C/c1cccs1` showed a z-score of 2.48. Compound `CCCc1nn(C(=O)c2ccccc2)c2c1C(=O)CC(C)(C)C2` showed a z-score of 0.0989. As for `N=c1c2c(-c3ccccc3)c(-c3ccccc3)n(Cc3ccccc3)c2ncn1CCCO`, the z-score is 4.35 (active). `CC(C)CC(NC(=O)c1ccc(Cl)cc1Cl)C(=O)O` (stereo not drawn) gave a z-score of -0.413. For `Clc1ccc2c(c1)C(N1CCNCC1)Cc1ccccc1S2` (stereo not drawn), the z-score was 3.92 (active). For the compound `COc1ccccc1N1C(=O)CCC1(C#N)c1ccc(Br)cc1` (stereo not drawn), the z-score is -0.14. Take `O=C1N/C(=C/c2ccc(N3CCCC3)cc2)C(=O)N1c1ccccc1`: the z-score is -0.886. For `CCOC(=O)C1=C(C)NC(C)=C(C(=O)OCC)C1C(=O)OCC(=O)N1c2ccccc2CC1C` (stereo not drawn), the z-score is 2.55. As for `Cc1c(-c2ccccc2)nc2ccccc2c1C(=O)OCC(=O)Nc1ncc(C(F)(F)F)cc1Cl`, the z-score was determined as 0.00577. Turning to `Cc1ccc(N2CN=C(c3ccccc3)NC2=S)cc1`, the z-score was determined as 0.328. Compound `O=C(Cc1ccccc1)Nc1c(C(=O)N2CCCCCC2)cnn1-c1ccccc1` yielded a z-score of -0.477.

For the compound `CCOC(=O)C1CCCN(Cc2nc(N)nc(Nc3ccc(Cl)cc3)n2)C1` (stereo not drawn), the z-score was -0.508. With `Cc1cc(C)nc(N2CCCC(C(=O)NCCc3ccc(F)cc3)C2)n1` (stereo not drawn) the figure was 3.52 (active); with `COc1ccc(NC(=O)c2cccnc2SC)cc1S(=O)(=O)N1CCCCC1`, -0.467. To `O=C(O)Cn1ccnc1` belongs -0.327; to `Cc1cc(C)nc(-n2nc(C)c(Oc3ccccc3O)c2C)n1`, -0.176.

For `CN(C1CCCCC1)S(=O)(=O)c1ccc(S(=O)(=O)N2CCN(CCC#N)CC2)cc1`, the z-score came to 0.242. As to `Cc1ccc(C(=O)N/C(=C\c2ccc(-c3ccc(Br)cc3)o2)C(=O)NC2CCS(=O)(=O)C2)cc1` (stereo not drawn), the z-score was -0.13.

Take `C/C(=N\NC(=O)Nc1ccccc1)c1ccc2ccccc2c1`: the z-score is -0.112. To `Cc1cc2oc(C(=O)N(Cc3ccccc3)C3CCS(=O)(=O)C3)cc(=O)c2cc1Cl` (stereo not drawn) belongs -0.141; to `Cc1ccc(NC(=O)COc2ccccc2)c(NC(=O)c2ccccc2C)c1`, 0.00484.

With `CCOC(=O)CC(=O)CSc1nc2c(cc1C#N)CCC2`, the z-score worked out at 2.18. In turn, `CCOC(=O)c1ccccc1NC(=O)COC` had a z-score of -0.129.

`Cc1c(NC(=O)COC(=O)C(c2ccc(Cl)cc2)C(C)C)c(=O)n(-c2ccccc2)n1C` (stereo not drawn) displayed a z-score of -0.457.

`Cc1ccc2[nH]c(=O)c(CN(Cc3cccs3)S(=O)(=O)c3ccc4c(c3)OCCO4)cc2c1`: the z-score was 0.0485. To `CCCn1c(SCC(=O)Nc2nnc(-c3ccccc3)s2)nnc1-c1ccccn1` belongs -0.176. The compound `O=C(Nc1cccc(-c2cc3ccccc3oc2=O)c1)c1ccc(Br)o1` registered a z-score of -0.101.

On to `CCOc1ccc(C(=O)NC(=S)Nc2ccc(NC(=O)c3ccco3)c(C)c2)cc1[N+](=O)[O-]`, for which the z-score worked out at -0.187. The compound `O=C(COC(=O)c1ccc(Br)o1)Nc1cccc(S(=O)(=O)N2CCCCCC2)c1` had a z-score of 0.698. Compound `COC(=O)NC(=S)Nc1ccc(Oc2ccc(Cl)cc2)c(Cl)c1` showed a z-score of 1.29. In turn, `O=C(O)CCC(=O)NC1CCCCC1NC(=O)CCC(=O)O` (stereo not drawn) came in with a z-score of 2.2.

As for `Nc1ccc(C2(c3ccc(N)cc3)C(=O)Nc3ccccc32)cc1`, the z-score turned out to be -0.763. For the compound `COc1ccc(CCNC(=O)Cn2nnc(-c3ccccc3F)n2)cc1OC`, the z-score is 0.148. `O=C(Cc1cccs1)Nc1ccc(Cl)cc1` yielded a z-score of 0.318.

As to `Cn1sc(NC(=O)c2ccc(Cl)cc2)nc1=O`, the z-score is 0.266. With `O=C(COC(=O)COc1ccccc1Cc1ccccc1)Nc1cccnc1Cl` the figure was -0.941; with `Cc1ccc(C(=O)NC(=S)Nn2cnnc2)cc1`, -0.262. As to `CCOC(=O)C(C)(C)Sc1nc2c(cnn2-c2ccc(Cl)cc2)c(=O)[nH]1`, the z-score was determined as -0.781.

Turning to `CC(=O)Nc1ccc([N+](=O)[O-])cn1`, the z-score turned out to be -0.229.

`O=C(Nc1cccnc1)c1cc(-c2ccccc2)on1` gave a z-score of -0.466.

As to `CC1CN(C(=O)C2CCCC2)C(C)CN1C(=O)C1CCCC1` (stereo not drawn), the z-score was 0.888. Regarding `O=C(NC(=S)Nc1ccccc1)c1cc(-c2ccccc2)nc2ccccc12`, the z-score is 9.35 (active).

Take `Cc1ccc(/C=N/n2c(COc3ccccc3)n[nH]c2=S)s1`: the z-score was 3.29 (active). In the case of `Cc1cc(C(=O)NCc2ccccc2F)cs1`, the z-score worked out at -0.288. To `CCN(CC)C(=O)/C(=C\c1cccc([N+](=O)[O-])c1)NC(=O)c1ccco1` belongs -0.281; to `O=C(CC1Oc2ccccc2NC1=O)NC1CC1` (stereo not drawn), 2.19. As for `Oc1cccc(NC(=S)Nc2cccnc2)c1`, the z-score was -0.756.

For the compound `Cc1cc(C(=O)NNC(=S)NC(C)c2ccccc2)cs1` (stereo not drawn), the z-score was determined as -0.281.
